Screen size: about 290,000 compounds; about 3,000 (1%) were called active. Shown is part of a subset that was picked to be rich in actives. Values without a mark were called inactive. No stated cut-off is given here; in the data, active means inhibition mostly above about 36% (no sharp cut-off); inactive means mostly below about 34%.
Assay: inhibition of NOD1-driven NF-kB reporter – cell-based, luminescence, uHTS, primary screen (AID 1578);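 further: HEK-293T reporter cells stimulated with the NOD1 agonist gamma-tri-DAP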
Details: NOD1-driven NF-kB luciferase reporter cells, at 4 µM, stronger effect = higher value

Compared with `O=C(O)c1cccc(Nc2ncnc3ccc(Br)cc23)c1`, `Clc1ccc2c(NCc3ccco3)ncnc2c1` is higher in inhibition: -10.3% for the first, 16.7% for the second.

Going from `c1ccc(CNc2ncnc3sccc23)cc1` to `CC1Cc2ccccc2N1c1ncnc2c1nnn2Cc1ccccc1` (stereo not drawn), the inhibition falls from 31.8% to -0.2%.

First: COc1cc2ncnc(NCc3ccco3)c2cc1OC
Second: COc1cc(/C=N/NC(=O)CCOc2ccccc2C)cc(Br)c1O
The inhibition of the first is higher: -1.4% for the first, -26.7% for the second.

Going from `Cc1ccc(S(=O)(=O)CC(=O)c2ccccc2)cc1` to `Cc1nc2ccc(NC(=O)c3ccc(S(=O)(=O)N(C)c4ccccc4)cc3)cc2s1`, the inhibition rises from -10% to 17.6%.

Going from `CC(=O)Nc1c(C)cc(S(C)(=O)=O)cc1C` to `Cc1nc2ccc(NC(=O)c3ccc(S(=O)(=O)N(C)C)cc3)cc2s1`, the inhibition falls from -12.2% to -37.4%.

Going from `NC(=O)c1c(NC(NC(=O)c2ccco2)(C(F)(F)F)C(F)(F)F)sc2c1CCCC2` to `CN(C)C(=O)c1cc(C(=O)c2ccc(C(F)(F)F)cc2F)c[nH]1`, the inhibition rises from -24.2% to 21.8%.

First: O=C(COC(=O)c1cc(-c2ccc(Cl)s2)nc2ccccc12)NCc1ccco1
Second: O=C(CN(Cc1ccccc1)C(=O)CCC(=O)Nc1nccs1)NCc1ccco1
The inhibition of the first is higher: -9.8% for the first, -21.9% for the second.

Compared with `C=CCCC(=O)NC1CC(C)(C)Cc2c1cnn2-c1ccc(OC)cc1` (stereo not drawn), `COc1ccc(NC(=O)CSc2nn3c(=O)c(C)nnc3s2)cc1` is lower in inhibition: -7% for the first, -19.6% for the second.

First: Cc1ccccc1Oc1ncnc(N)c1[N+](=O)[O-]
Second: CCOc1ccccc1NC(=O)Nc1cnccn1
The inhibition of the first is lower: 4.6% for the first, 11.8% for the second.

Going from `Clc1ccccc1N1CCN(c2ncnc3nc[nH]c23)CC1` to `c1ccc2c(c1)CCN(c1ncnc3nc[nH]c13)C2`, the inhibition falls from -13.5% to -40.8%.

Going from `O=C(CCNC(=O)N1CCn2c1nc1ccccc12)NCc1ccc(Cl)cc1` to `CC(=O)Nc1cccc(NC(=O)CSc2nc3ccccc3o2)c1`, the inhibition rises from -26.9% to 43.3%.

Compared with `O=C(CN1C(=O)c2ccccc2C1=O)Oc1ccc(Cl)cc1`, `CCN1C(=O)c2cccc3c(S(=O)(=O)NCc4ccco4)ccc1c23` is lower in inhibition: -14.3% for the first, -23% for the second.

First: Cc1cccc(OCCOC(=O)C2CCN(S(=O)(=O)c3ccc(C)c(C)c3)CC2)c1
Second: O=C(CNCc1ccc(F)cc1)Nc1ccc(S(=O)(=O)N2CCOCC2)cc1
The inhibition of the first is higher: -9.6% for the first, -26.8% for the second.

Going from `CCN(CC(=O)NC1CCS(=O)(=O)C1)S(=O)(=O)c1ccc(C)cc1C` (stereo not drawn) to `Cc1ccc(CNC(=O)C2CCCN(S(=O)(=O)c3c(C)[nH]c(=O)[nH]c3=O)C2)cc1` (stereo not drawn), the inhibition rises from -12% to -3.9%.

First: Cc1c(CCC(=O)NCCC(=O)O)c(=O)oc2cc3occ(-c4ccccc4)c3cc12
Second: Cc1c(CC(=O)NCCCC(=O)O)c(=O)oc2cc3occ(-c4ccccc4)c3cc12
The inhibition of the first is lower: -7.4% for the first, -6.5% for the second.

First: O=C(c1ccncc1)N1CCc2ccccc2C1
Second: O=C(c1cccnc1)N1CCc2ccccc2C1
The inhibition of the first is lower: -32.9% for the first, -0.9% for the second.

Compared with `COCCn1nnnc1C(CC(C)C)N1CCN(c2ccccc2)CC1` (stereo not drawn), `COc1ccc(C(c2nnnn2C(C)C)N2CCN(C(=O)c3ccco3)CC2)cc1` (stereo not drawn) is higher in inhibition: -24.8% for the first, 10.7% for the second.

Compared with `CN1CCN(c2ccccc2NC(=S)NC(=O)c2cc3ccccc3o2)CC1`, `O=C(CSc1nnc(C2COc3ccccc3O2)o1)N1CCN(c2ccccc2)CC1` (stereo not drawn) is lower in inhibition: 5.8% for the first, -24.7% for the second.

Compared with `CN1C(=O)N(C)c2ccc(C=O)c3cccc1c23`, `CN1c2cccc3cccc(c23)N(C)C1(C)C` is higher in inhibition: -32.8% for the first, 9.4% for the second.

Compared with `CC(CCc1ccccc1)NC(=O)Cn1cccc1C(=O)c1ccccc1` (stereo not drawn), `CCOc1ccc(C(=O)NC(=S)N(Cc2ccccc2)Cc2ccccc2)cc1` is higher in inhibition: -9.7% for the first, 51.4% for the second.

Going from `Cc1nc2ccc(NC(=O)c3ccc(Cl)c(S(=O)(=O)N(C)c4ccccc4)c3)cc2s1` to `CN(c1ccccc1)S(=O)(=O)c1ccc(Cl)c(C(=O)Nc2ccc(-c3nc4ccccc4[nH]3)cc2)c1`, the inhibition falls from 51.8% to 4.8%.

Going from `COc1ccc(CCNC(=O)CCS(=O)(=O)c2ccc3c(c2)oc(=O)n3C)cc1OC` to `COc1ccc(/C=N/NC(=O)CCC(=O)Nc2ccccc2)cc1OC`, the inhibition rises from -25.6% to -8.6%.

Compared with `O=C(COc1ccc(Cl)cc1Cl)NC(=S)N1CCCc2ccccc21`, `CC(C)C(=O)NC(=S)N1CCc2ccccc21` is lower in inhibition: 28.6% for the first, -40.2% for the second.

Going from `CC(C)NC(=O)c1ccc2c(c1)N(CC(=O)N1CCCCC1)C(=O)C(C)(C)O2` to `CCOC(=O)C1CCCN(C(=O)CNC(=O)c2nn(-c3ccc(OC)c(Cl)c3)c(=O)c3ccccc23)C1` (stereo not drawn), the inhibition falls from 1.4% to -5.1%.

Going from `O=C(CSc1nnnn1-c1ccccc1)Nc1ncc(Cc2cccc(Cl)c2Cl)s1` to `Cn1nnnc1SCC(=O)Nc1nc(-c2ccc(F)c(F)c2)cs1`, the inhibition falls from -16.9% to -20.9%.

Going from `Cc1ccc(C)c(NC(=O)C2CC(O)CN2C(=O)OCc2ccccc2)c1` (stereo not drawn) to `COC(=O)Nc1ccc2c(c1)N(C(=O)CCCl)c1ccccc1S2`, the inhibition falls from 4.8% to 3.3%.

Compared with `COC(=O)CC1(C(=O)OC)Oc2ccc(Br)cc2C(=O)N1c1cc(Cl)cc(Cl)c1` (stereo not drawn), `O=C(NCCCN1CCOCC1)c1cccc(S(=O)(=O)Nc2cc(Cl)ccc2Cl)c1` is lower in inhibition: -11.1% for the first, -34.3% for the second.

First: Cc1nonc1NC(=O)CSc1ccccn1
Second: CC(=O)Nc1nonc1NC(=O)CSc1ccccn1
The inhibition of the first is higher: 4% for the first, 2.6% for the second.

First: COc1ccc(NC(=O)Nc2cnccn2)c(OC)c1
Second: COc1ccc(C(NC(C)=O)c2cc(Cl)c3cccnc3c2O)cc1 (stereo not drawn)
The inhibition of the first is lower: -27.1% for the first, -6.4% for the second.

Going from `COc1ccc(C(=O)NNC(=O)C(=O)/C=C(\O)c2ccc(C)cc2)cc1` to `Cc1cccc(C(=O)NC(=S)NCc2cccnc2)c1`, the inhibition falls from 0.6% to -31.1%.

Going from `Cc1sc2ncnc(SCC(=O)Nc3nc(-c4ccc(F)c(F)c4)cs3)c2c1C` to `Cc1nnc2sc(SCC(=O)Nc3nccs3)nn2c1=O`, the inhibition rises from -40.3% to -2.3%.

Compared with `CC1CN(C(=O)CCC(=O)NCCCN2C(C)CCCC2C)c2ccccc2O1` (stereo not drawn), `CC1CCCC(C)N1C(=O)c1cc(-c2cccs2)on1` (stereo not drawn) is lower in inhibition: 26.4% for the first, -28.6% for the second.

First: O=C(Cn1c(=O)oc2ccccc21)NC(=O)NCc1ccco1
Second: Cc1[nH]n(-c2ccccc2)c(=O)c1C=NCCc1ccccc1
The inhibition of the first is higher: -3.9% for the first, -43.1% for the second.

Going from `CCN(CC)C(=S)NC(=O)c1ccc(F)cc1` to `C/C(=N/NC(=O)c1ccc(C)s1)c1cccnc1`, the inhibition falls from -25% to -53.1%.

Compared with `CCCCN=Cc1c(C)[nH]n(-c2ccccc2)c1=S`, `CC1=C/C(=N\NC(=S)NCCc2ccccc2)CC(C)(C)C1` is lower in inhibition: 0.8% for the first, -43.4% for the second.

Compared with `Cc1ccc(-c2ccc(/C=N/n3cnnc3)o2)cc1Cl`, `Fc1ccc(-c2ccc(/C=N\n3cnnc3)o2)cc1Cl` is higher in inhibition: -11.3% for the first, 1.3% for the second.

Compared with `C/C(N)=C(/C#N)C(=O)COC(=O)c1cccc(O)c1`, `CC(C)OC(=O)CC(=O)CSc1nc2c(cc1C#N)CCCCC2` is higher in inhibition: -29.6% for the first, -26.3% for the second.

First: CCCCCCNC(=O)CCc1nc2cccnc2n1Cc1ccc(OC)cc1
Second: Cc1ccc(-n2cc(C(=O)c3ccc(N4CCN(C)CC4)cc3)nn2)cc1Cl
The inhibition of the first is higher: -10.4% for the first, -52.8% for the second.

First: CC(C)(C)C1CCC(=NNC(=S)Nc2cccnc2)CC1 (stereo not drawn)
Second: O=C(c1cccs1)N1CCC(C(=O)N2CCN(Cc3ccc4c(c3)OCO4)CC2)CC1
The inhibition of the first is higher: -17.4% for the first, -24.9% for the second.

Compared with `CC(C)OC(=O)CC(=O)CSc1nc2c(cc1C#N)CCCCCC2`, `CCOC(=O)C1=C(SCC)c2cc3c(n2C1=O)CCCC3` is lower in inhibition: -24.1% for the first, -36.8% for the second.

`N#CC1=C(N2CCCCC2)c2cc3c(n2C1=O)CCCC3` showed an inhibition of 7.7%.

In the case of `Brc1ccc2ncnc(NCc3ccccc3)c2c1`, the inhibition is reported as 93.1% (active).
With `CC1Cc2ccccc2N1c1ncnc(N)c1[N+](=O)[O-]` (stereo not drawn) the inhibition was 96.2% (active).
For `CC1Cc2ccccc2N1c1ncnc2nc[nH]c12` (stereo not drawn), the inhibition was 71.8% (active).
For `Cc1c(CCC(=O)NCCCCCC(=O)O)c(=O)oc2cc3occ(-c4ccccc4)c3cc12`, the inhibition was 34.3% (active).
For `O=C(c1cncc(Br)c1)N1CCc2ccccc2C1`, the inhibition was 80.2% (active).
For `CN1c2ccc(C=O)c3c(C=O)ccc(c23)N(C)C1(C)C`, the inhibition was 72% (active).
With `CC(Oc1ccc(Cl)cc1Cl)C(=O)NC(=S)N1CCc2ccccc21` (stereo not drawn) the inhibition was 102% (active).
In the case of `O=C(CSc1ccccn1)Nc1nonc1[N+](=O)[O-]`, the inhibition is reported as 57.6% (active).
In the case of `COc1ccccc1NC(=O)Nc1cnccn1`, the inhibition is reported as 111% (active).
For `O=C(CSc1ncnc2[nH]ncc12)Nc1nc(-c2ccc(F)c(F)c2)cs1`, the inhibition was 46% (active).
In the case of `CCCN(CCC)C(=S)NC(=O)c1ccc(-c2ccccc2)cc1`, the inhibition is reported as 52.6% (active).
For `COc1ccc(/C=N/NC(=O)CCOc2ccccc2C)cc1OC`, the inhibition was 62.5% (active).
In the case of `Cc1[nH]n(-c2ccccc2)c(=S)c1C=NCCCN=Cc1c(C)[nH]n(-c2ccccc2)c1=S`, the inhibition is reported as 88.7% (active).
In the case of `Cc1cc(-c2ccc(/C=N/n3cnnc3)o2)ccc1Cl`, the inhibition is reported as 67.4% (active).
In the case of `CC1=C/C(=N\NC(=S)Nc2cccnc2)CC(C)(C)C1`, the inhibition is reported as 43.4% (active).
With `CC(C)OC(=O)CSc1nc2c(cc1C#N)CCCCC2` the inhibition was 111% (active).
For `CCSC1=C(C#N)C(=O)n2c1cc1c2CCCC1`, the inhibition was 67% (active).

Source: PubChem BioAssay AID1578 (Sanford-Burnham Center for Chemical Genomics, 2009)
